Assay results taken from PubChem BioAssay (NCI).
The panel holds about 83,000 compounds, 20% with a hit somewhere; the sample as a whole holds those more often.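 Assay: single dose, 48 h. Readout: percent growth (0 = no net growth; negative = cell death). Active: <10.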 A number with no mark means an inactive call. Calls of active or inactive are those of the source.

How the values were obtained:
Experiment in all cases: NCI-60 one-dose screen, 48 h (100 = growth as untreated, 0 = no growth, -100 = all killed)
[1] = system: NCI-H23 lung; conditions: 10 µM unless noted
[2] = system: NCI-H226 lung; conditions: 10 µM unless noted
[3] = system: NCI-H322M lung; conditions: 10 µM unless noted
[4] = system: HOP-62 NSCLC; conditions: 10 µM unless noted
[5] = system: NCI-H460 lung; conditions: 10 µM unless noted
[6] = system: HOP-92 NSCLC; conditions: 10 µM unless noted
[7] = system: NCI-H522 lung; conditions: 10 µM unless noted
[8] = system: A549/ATCC NSCLC; conditions: 10 µM unless noted
[9] = system: 786-0 renal; conditions: 10 µM unless noted
[10] = system: COLO 205 colon; conditions: 10 µM unless noted
[11] = system: DU-145 prostate; conditions: 10 µM unless noted
[12] = system: K-562 leukemia; conditions: 10 µM unless noted
[13] = system: MALME-3M melanoma; conditions: 10 µM unless noted
[14] = system: MDA-MB-231 breast; conditions: 10 µM unless noted
[15] = system: RXF 393 renal; conditions: 10 µM unless noted
[16] = system: SF-268 CNS; conditions: 10 µM unless noted
[17] = system: SF-295 CNS; conditions: 10 µM unless noted
[18] = system: SF-539 CNS; conditions: 10 µM unless noted
[19] = system: UACC-257 melanoma; conditions: 10 µM
[20] = system: M14 melanoma; conditions: 10 µM unless noted

`O=C(NCCCNc1cc(-c2cn(-c3ccccc3)nc2-c2cccc(O)c2)ccn1)Nc1ccc(F)cc1` was tested. Which growth [1] did it give?
The growth was 26.3%.

And the growth [2]?
The growth was 32.6%.

And the growth [3]?
Its growth is 35.3%.

What about the growth [4] of the same molecule?
Its growth is 24%.

What about the growth [5] of the same molecule?
The growth was 21.4%.

What about the growth [6] of the same molecule?
The growth was -11.5% (active).

And the growth [7]?
Its growth is 1.7% (active).

What about the growth [8] of the same molecule?
Its growth is 29.2%.

And the growth [9]?
Its growth is -39.4% (active).

What about the growth [10] of the same molecule?
The growth was -39.4% (active).

And the growth [11]?
The growth was 31.4%.

And the growth [12]?
The growth was 5.52% (active).

And the growth [13]?
Its growth is -27.3% (active).

And the growth [14]?
The growth was 0.136% (active).

What about the growth [15] of the same molecule?
The growth was -34.9% (active).

What about the growth [16] of the same molecule?
The growth was 18%.

And the growth [17]?
The growth was -44.3% (active).

What about the growth [18] of the same molecule?
The growth was 6.41% (active).

And the growth [19]?
The growth was -51.9% (active).

Which results are given for `COc1ccc(Cn2cc3c(c2-c2cc(OC)c(OC)c(OC)c2)CCCc2cnoc2-3)cc1`?
growth [1]: 32.5%; growth [2]: 53.6%; growth [3]: 39.6%; growth [4]: 43.2%; growth [5]: 7.42% (active); growth [6]: 50.6%; growth [7]: 10.4%; growth [8]: 33.6%; growth [9]: 37.1%; growth [10]: -0.67% (active); growth [11]: 17.4%; growth [12]: 10.2%; growth [13]: 57.5%; growth [14]: 32.4%; growth [15]: -2.75% (active); growth [16]: 57.7%; growth [17]: 5.29% (active); growth [18]: 2.82% (active); growth [19]: 81.5%

For `O=C(Nc1ccc(F)cc1)c1cc(-c2ccc(F)cc2F)ccc1O`, which growth [1] is on record?
The growth was 1.86% (active).

What about the growth [2] of the same molecule?
The growth was 5.87% (active).

And the growth [3]?
The growth was 9.89% (active).

And the growth [4]?
The growth was 12%.

What about the growth [5] of the same molecule?
The growth was 4.82% (active).

What about the growth [6] of the same molecule?
The growth was -26.6% (active).

And the growth [7]?
Its growth is -4.42% (active).

And the growth [8]?
The growth was 30.6%.

And the growth [9]?
Its growth is 15.5%.

What about the growth [10] of the same molecule?
Its growth is 96.4%.

What about the growth [11] of the same molecule?
Its growth is 16%.

What about the growth [12] of the same molecule?
The growth was 15.4%.

And the growth [13]?
Its growth is -10.5% (active).

And the growth [14]?
Its growth is 17.6%.

And the growth [15]?
The growth was -21.1% (active).

What about the growth [16] of the same molecule?
The growth was 14.8%.

What about the growth [17] of the same molecule?
The growth was 25%.

And the growth [18]?
Its growth is 15.6%.

What about the growth [19] of the same molecule?
The growth was -20.7% (active).

With `NS(=O)(=O)c1ccc(Nc2nc(N/N=C/c3ccc(C(F)(F)F)cc3)nc(Nc3ccccc3)n2)cc1` as the molecule, how does the growth [1] read?
Its growth is 52.8%.

What about the growth [2] of the same molecule?
Its growth is 36.7%.

What about the growth [3] of the same molecule?
The growth was 52.6%.

And the growth [4]?
Its growth is 38%.

And the growth [5]?
The growth was 14.6%.

And the growth [6]?
Its growth is 57.4%.

And the growth [7]?
The growth was 38%.

And the growth [8]?
Its growth is 27.6%.

And the growth [9]?
Its growth is -3.55% (active).

And the growth [10]?
The growth was 29.3%.

What about the growth [11] of the same molecule?
Its growth is 39.3%.

And the growth [12]?
The growth was 17.5%.

And the growth [13]?
Its growth is 22.4%.

And the growth [14]?
The growth was 26.1%.

And the growth [15]?
The growth was -39.5% (active).

What about the growth [16] of the same molecule?
The growth was 50.4%.

What about the growth [17] of the same molecule?
The growth was 4.66% (active).

What about the growth [18] of the same molecule?
The growth was 23.8%.

What about the growth [19] of the same molecule?
The growth was 39.6%.

Which growth [1] does the source give for `Cc1cc(NS(=O)(=O)c2ccc(-c3cnc(C4CC4)o3)cc2)ccc1I` here?
Its growth is 37.7%.

And the growth [2]?
Its growth is 57.8%.

What about the growth [3] of the same molecule?
Its growth is 45.8%.

And the growth [4]?
The growth was 43.8%.

What about the growth [5] of the same molecule?
Its growth is 22.2%.

And the growth [6]?
The growth was 62.4%.

What about the growth [7] of the same molecule?
Its growth is 30.6%.

What about the growth [8] of the same molecule?
The growth was 48.1%.

And the growth [9]?
Its growth is 46.3%.

And the growth [10]?
Its growth is 22.9%.

And the growth [11]?
Its growth is 26%.

And the growth [12]?
Its growth is 11.6%.

And the growth [13]?
The growth was 48.8%.

What about the growth [14] of the same molecule?
Its growth is 40.9%.

And the growth [15]?
Its growth is 10.8%.

And the growth [16]?
The growth was 65.1%.

And the growth [17]?
Its growth is -2.36% (active).

What about the growth [18] of the same molecule?
Its growth is 11.5%.

What about the growth [19] of the same molecule?
Its growth is 66.8%.

With `CN1CCN(c2ccc3c(c2)nc(NNC(=O)c2ccncn2)c2cccn23)CC1` as the molecule, how does the growth [1] read?
Its growth is 36.2%.

What about the growth [2] of the same molecule?
The growth was 44.5%.

What about the growth [3] of the same molecule?
Its growth is 30.2%.

What about the growth [4] of the same molecule?
The growth was 35.7%.

What about the growth [5] of the same molecule?
Its growth is 27.4%.

And the growth [6]?
The growth was 53.1%.

What about the growth [7] of the same molecule?
Its growth is 18.2%.

And the growth [8]?
The growth was 23.3%.

What about the growth [9] of the same molecule?
The growth was 9.5% (active).

What about the growth [10] of the same molecule?
The growth was 17.9%.

What about the growth [11] of the same molecule?
Its growth is 27.5%.

What about the growth [12] of the same molecule?
Its growth is 25.6%.

And the growth [13]?
The growth was 43.9%.

What about the growth [14] of the same molecule?
Its growth is 36.9%.

And the growth [15]?
Its growth is 66.5%.

And the growth [16]?
The growth was 26.6%.

What about the growth [17] of the same molecule?
Its growth is 0.713% (active).

And the growth [18]?
Its growth is 24.2%.

And the growth [19]?
Its growth is 42.8%.

What about the growth [20] of the same molecule?
Its growth is 9.89% (active).

`COc1ccc(C2C(C#N)=C(N)Oc3c2sc2ccc(C)cc32)cc1` (centres undefined) was tested. Which growth [1] did it give?
Its growth is 43.7%.

What about the growth [2] of the same molecule?
Its growth is 34.9%.

And the growth [3]?
The growth was 71.8%.

What about the growth [4] of the same molecule?
The growth was 30.1%.

And the growth [5]?
The growth was 15.2%.

And the growth [6]?
Its growth is 72.1%.

And the growth [7]?
Its growth is -34.3% (active).

And the growth [8]?
The growth was 45.6%.

What about the growth [9] of the same molecule?
The growth was 42%.

What about the growth [10] of the same molecule?
The growth was 36.8%.

And the growth [11]?
Its growth is 36.3%.

What about the growth [12] of the same molecule?
The growth was 18.2%.

What about the growth [13] of the same molecule?
The growth was 50%.

What about the growth [14] of the same molecule?
Its growth is 42.2%.

And the growth [15]?
The growth was -7.62% (active).

What about the growth [16] of the same molecule?
The growth was 44.7%.

And the growth [17]?
Its growth is 9.1% (active).

And the growth [18]?
Its growth is 21%.

What about the growth [19] of the same molecule?
The growth was 57.1%.

What about the growth [20] of the same molecule?
Its growth is 20.9%.

`CC(C)(C)n1nnnc1C(Nc1nccs1)c1cc2cccc3ccc4cccc1c4c32` (centres undefined) was tested. Which growth [1] did it give?
Its growth is 100%.

And the growth [2]?
Its growth is -13% (active).

And the growth [3]?
Its growth is 95.5%.

What about the growth [4] of the same molecule?
The growth was 84.9%.

What about the growth [5] of the same molecule?
The growth was 99.8%.

And the growth [6]?
Its growth is 103%.

And the growth [7]?
Its growth is 100%.

And the growth [8]?
The growth was 108%.

What about the growth [9] of the same molecule?
The growth was 107%.

What about the growth [10] of the same molecule?
The growth was 104%.

And the growth [11]?
The growth was 107%.

What about the growth [12] of the same molecule?
The growth was 102%.

And the growth [13]?
The growth was 97%.

What about the growth [14] of the same molecule?
The growth was 99.3%.

What about the growth [15] of the same molecule?
Its growth is 92.1%.

And the growth [16]?
Its growth is 100%.

And the growth [17]?
Its growth is 93.1%.

What about the growth [18] of the same molecule?
The growth was 92.9%.

What about the growth [19] of the same molecule?
Its growth is 100%.
